Results on 16 molecules are retold here after PubChem BioAssay (NCI).

Among the test systems are T-47D breast; BT-549 breast; MDA-MB-435 melanoma; SW-620 colon; MCF7 breast; HCT-116 colon; HCC-2998 colon; KM12 colon.
Assay in all cases: NCI-60 one-dose screen, 48 h (100 = growth as untreated, 0 = no growth, -100 = all killed)
Holding throughout (settings): 10 µM unless noted

Compounds without any hit were thinned out: in the full panel of roughly 83,000, 20% have a hit.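 48-hour exposure, single concentration, 96-well plates; percent growth endpoint where 0 means no net growth. Active: below 10.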 Values without a mark were called inactive. Calls of active or inactive are those of the source.

`CC(C)(C)C(=O)Nc1nc2c(s1)CCc1ccn(S(=O)(=O)c3ccccc3)c1-2`: the growth was 66.6% in the test on T-47D breast; 94.5% with BT-549 breast; 108% in the test on MDA-MB-435 melanoma; 101% with SW-620 colon; 85.9% in the test with MCF7 breast; 78.7% with HCT-116 colon. The growth was 100% in the test on HCC-2998 colon and 89.8% in the test with KM12 colon.

Turning to `O=C(NNC(=O)c1ccc([N+](=O)[O-])cc1)c1ccc([N+](=O)[O-])cc1`, the growth in the test with T-47D breast is 92%; in the test on BT-549 breast it was 89.8%; in the test with MDA-MB-435 melanoma, 101%; in the test on SW-620 colon, 106%; in the test with MCF7 breast, 90.4%; in the test on HCT-116 colon it was 84.6%. The growth with HCC-2998 colon was 104%; in the test with KM12 colon, 105%.

In the case of `O=C(/C=C/c1ccco1)c1cccc(Nc2nc(Nc3ccccc3)nc(Nc3ccccc3)n2)c1`, the growth in the test on T-47D breast is 48.6%; in the test with BT-549 breast, 116%; in the test on MDA-MB-435 melanoma, 102%; with SW-620 colon, 88%; in the test on MCF7 breast, 28.3%; in the test with HCT-116 colon, 40.4%. In addition, the growth in the test with HCC-2998 colon was 68.5%; in the test with KM12 colon it was 83.7%.

As for `Nc1nc(Cl)cc(NCc2ccc(CNc3cc(Cl)nc(N)n3)cc2)n1`, the growth is 69.2% with T-47D breast; 72.6% with BT-549 breast; 106% in the test on MDA-MB-435 melanoma; 87.4% in the test on SW-620 colon; 103% with MCF7 breast; 83.3% with HCT-116 colon. The growth in the test with HCC-2998 colon was 101%; with KM12 colon, 99%.

Regarding `Cc1nccc2c3ccc(OCc4cn(Cc5ccc(Br)cc5)nn4)cc3n(CCCc3ccccc3)c12`, the growth with T-47D breast is 93.3%; in the test with BT-549 breast it was 88.2%; with MDA-MB-435 melanoma it was 96.7%; with SW-620 colon, 97.8%; in the test with MCF7 breast, 75.2%; with HCT-116 colon, 63.6%. Moreover, the growth in the test with HCC-2998 colon is 84.7%; in the test with KM12 colon, 92.6%.

`COc1ccc(-c2c(NC(=O)Nc3ccc(Cl)c(C(F)(F)F)c3)cnn2-c2ccc(S(N)(=O)=O)cc2)cc1`: the growth in the test on T-47D breast was 16.9%; in the test on BT-549 breast it was 39.3%; with MDA-MB-435 melanoma it was 24.3%; in the test with SW-620 colon, 38.2%; in the test on MCF7 breast it was 11.5%; with HCT-116 colon it was 14.5%. Moreover, the growth was 28.5% in the test on HCC-2998 colon and 29.6% in the test on KM12 colon.

As to `CCN(CC)CCNC(=O)c1c(C)[nH]c(/C=C2\C(=O)Nc3cc(NC(=O)NC(=O)c4ccc(OC)cc4F)ccc32)c1C`, the growth with T-47D breast was 104%; with BT-549 breast, 104%; in the test on MDA-MB-435 melanoma, 110%; with SW-620 colon it was 94.9%; in the test on MCF7 breast, 58.3%; with HCT-116 colon, 64.7%. Besides, the growth was 100% in the test with HCC-2998 colon and 51.5% in the test with KM12 colon.

For the molecule `C=CC(=O)NC(=O)Nc1ccccc1Cl`, the growth in the test with T-47D breast is 65.8%; in the test with BT-549 breast, 75.3%; with MDA-MB-435 melanoma it was 82.4%; with SW-620 colon, 53.6%; in the test with MCF7 breast, 27.1%; in the test on HCT-116 colon, 55.5%. Further, the figures for the growth with HCC-2998 colon and in the test on KM12 colon were 110% and 96.4%, respectively.

With `CCCCCC/C=N/Nc1ccc([N+](=O)[O-])cn1`, the growth in the test with T-47D breast was 88.4%; in the test on BT-549 breast it was 96.2%; with MDA-MB-435 melanoma, 101%; in the test with SW-620 colon it was 102%; in the test with MCF7 breast it was 90.7%; in the test with HCT-116 colon, 84.7%. Further, the growth was 85.9% in the test on HCC-2998 colon and 99.5% in the test on KM12 colon.

On to `Cc1cc(C)c(O)c(C(=O)CC(Br)C(=O)O)c1` (stereo not drawn), for which the growth is 92.9% in the test on T-47D breast; 97.6% in the test with BT-549 breast; 102% with MDA-MB-435 melanoma; 116% in the test on SW-620 colon; 66.6% in the test with MCF7 breast; 99.3% in the test with HCT-116 colon. The values for the growth in the test on HCC-2998 colon and with KM12 colon were 93.3% and 97.9%, respectively.

With `COc1ccc2c(c1)nnn1c3ncccc3c(N=O)c21`, the growth was -0.214% (active) in the test with T-47D breast; -11.7% (active) in the test with BT-549 breast; -5.59% (active) in the test on MDA-MB-435 melanoma; -80.3% (active) in the test on SW-620 colon; -58.7% (active) in the test on MCF7 breast; -86% (active) in the test with HCT-116 colon. For the same molecule, the values for the growth in the test with HCC-2998 colon and in the test with KM12 colon were 12.6% and 5.81% (active), respectively.

With `Cc1ccc2nc(-c3ccc(-n4on4-c4ccc(/C=C/c5ccc(-n6on6-c6ccc(-c7nc8ccc(C)cc8s7)cc6)cc5S(=O)(=O)O)c(S(=O)(=O)O)c4)cc3)sc2c1`, the growth in the test on T-47D breast is 95.5%; in the test with BT-549 breast, 114%; with MDA-MB-435 melanoma it was 110%; in the test on SW-620 colon, 117%; in the test on MCF7 breast, 110%; in the test on HCT-116 colon, 103%. For the same molecule, the growth is 107% in the test on HCC-2998 colon and 103% in the test with KM12 colon.

As for `CC(CCC(=O)O)[C@H]1CCC2C3C(=O)C[C@@H]4CC(=O)CC[C@]4(C)C3CC(=O)[C@@]21C` (stereo partly drawn), the growth in the test on T-47D breast was 97%; in the test with BT-549 breast, 112%; in the test on MDA-MB-435 melanoma it was 96.5%; in the test with SW-620 colon, 98.7%; in the test with MCF7 breast it was 105%; in the test with HCT-116 colon it was 112%. For the same molecule, the values for the growth with HCC-2998 colon and in the test on KM12 colon were 103% and 108%, respectively.

`CC(C)[C@@H]1NC(=O)[C@]2(C)CSC(=N2)c2ccnc(c2)CNC(=O)C[C@@H](/C=C/CCS)OC1=O`: the growth in the test on T-47D breast was -24.6% (active); in the test with BT-549 breast it was 42.7%; in the test with MDA-MB-435 melanoma, 5.07% (active); in the test on SW-620 colon, 4.68% (active); in the test with MCF7 breast, 16.1%; with HCT-116 colon, -39.2% (active). For the same molecule, the values for the growth in the test on HCC-2998 colon and with KM12 colon were -66.5% (active) and 6.09% (active), respectively.

Turning to `CN1CCN(Cn2nc(-c3cc(Cl)cc(Cl)c3Cl)n(/N=C/c3ccc(Cl)cc3)c2=S)CC1`, the growth in the test with T-47D breast is 94.9%; with BT-549 breast, 102%; in the test on MDA-MB-435 melanoma it was 107%; with SW-620 colon, 110%; in the test with MCF7 breast, 95.5%; in the test on HCT-116 colon it was 89.4%. Besides, the growth in the test with HCC-2998 colon was 103%; in the test with KM12 colon it was 107%.

Turning to `COc1ccc(C2=NN(C(=O)COc3ccc(Cl)cc3)C(O)(c3cc(F)c(Cl)cc3Cl)C2)cc1OC` (stereo not drawn), the growth in the test with T-47D breast was -51.1% (active); in the test on BT-549 breast it was -76% (active); in the test on MDA-MB-435 melanoma it was 8.66% (active); in the test with SW-620 colon it was -84.8% (active); in the test on MCF7 breast, 7.79% (active); in the test with HCT-116 colon, -69.1% (active). For the same molecule, the growth is 78.4% with HCC-2998 colon and 60.4% in the test with KM12 colon.
